Results as given in PubChem BioAssay (EPA / NIEHS).
Calls of active or inactive are those of the source. Rule for the calls: active = hit-call score of the fitted dose curve at least 0.9, where 1 is the maximum; inactive = score below 0.9.

Tests used:
[1] = read-out: Matrix Metallopeptidase 1 (MMP1), MMP1 (gene 4312); assay: BSK_BE3C_MMP1: BioMAP Diversity Plus: BE3C Assay for Matrix Metallopeptidase 1 (MMP1) Biomarker Activity (AID 2283024); details: primary human bronchial epithelial cells; actives raise or lower the signal
Summary of the method: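 In this multiplexed primary-cell system, human bronchial epithelium received chemicals for 24 h before an ELISA for MMP1. Values reflect bidirectional fits normalised to the DMSO baseline.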

[2] = read-out: Pselectin, SELP (gene 6403); assay: BSK_4H_Pselectin: BioMAP Diversity Plus: 4H Assay for Pselectin Biomarker Activity (AID 2283026); details: primary human endothelial cells (HUVEC); actives raise or lower the signal
Summary of the method: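 Bidirectional fits against DMSO gave the endpoint. Cells: primary human umbilical vein endothelium, chemical-treated for 24 h before ELISA detection of P-selectin.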

[3] = BSK_4H_SRB: Viability Assessment in the BioMAP Diversity Plus: 4H Assay (AID 2283027); details: primary human endothelial cells (HUVEC);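 note: cells exposed to compound for 24 h before staining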;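 for AC50: curves fitted both ways versus DMSO so AC50 may be loss or gain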
Summary of the method: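 Cytotoxicity readout: sulforhodamine B (0.1%) staining of total protein after 10% TCA fixation, measured at 560 nm in human umbilical vein endothelium at 24 h. DMSO set the baseline; fitting was bidirectional.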

[4] = BSK_BE3C_SRB: Viability Assessment in the BioMAP Diversity Plus: BE3C Assay (AID 2283028); details: primary human bronchial epithelial cells
Summary of the method: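 Cytotoxicity read-out: SRB (0.1%) staining of TCA-fixed (10%) human lung bronchial epithelial cells, absorbance 560 nm, 24 h post-dosing. Curves fitted both directions relative to DMSO.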

[5] = read-out: Thrombomodulin, THBD (gene 7056); assay: BSK_3C_Thrombomodulin: BioMAP Diversity Plus: 3C Assay for Thrombomodulin Biomarker Activity (AID 2283029); details: primary human endothelial cells (HUVEC); actives raise or lower the signal
Summary of the method: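 In a multiplexed primary-cell system, human umbilical vein endothelium received chemical and was assayed 24 h later for thrombomodulin by ELISA. Parallel cultures were SRB-stained (0.1% SRB after 10% TCA fixation, read at 560 nm) to flag cytotoxicity.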

[6] = read-out: Urokinase-type plasminogen activator receptor (uPAR), PLAUR (gene 5329); assay: BSK_4H_uPAR: BioMAP Diversity Plus: 4H Assay for Urokinase-type plasminogen activator receptor (uPAR) Biomarker Activity (AID 2283030); details: primary human endothelial cells (HUVEC); actives raise or lower the signal
Summary of the method: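 uPAR level read by ELISA on HUVEC cultures (BioMAP 4H) 24 h post-dosing, analyzed for gain or loss relative to DMSO. Parallel SRB staining assessed overt cytotoxicity.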

[7] = read-out: Vascular endothelial growth factor receptor 2 (Homo sapiens) (UniProt P35968); assay: BSK_4H_VEGFRII: BioMAP Diversity Plus: 4H Assay for Vascular endothelial growth factor receptor 2 (VEGFR2) Biomarker Activity (AID 2283031); details: primary human endothelial cells (HUVEC); actives raise or lower the signal;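 for AC50: cell-surface VEGFR2 protein level quantified by ELISA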
Summary of the method: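 Measured by ELISA after 24 h of compound treatment: VEGFR2 on primary human umbilical vein endothelial cells, fitted in both directions relative to DMSO. Parallel cultures received SRB staining (560 nm) for overt cytotoxicity.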

[8] = read-out: Human Leukocyte Antigen - DR isotype (HLADR), HLA-DRA (gene 3122); assay: BSK_BE3C_HLADR: BioMAP Diversity Plus: BE3C Assay for Human Leukocyte Antigen - DR isotype (HLADR) Biomarker Activity (AID 2283032); details: primary human bronchial epithelial cells; actives raise or lower the signal
Summary of the method: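 BioMAP BE3C format: human bronchial epithelium, 24 h compound treatment, ELISA detection of HLA-DR, with bidirectional analysis relative to DMSO.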

[9] = read-out: Vascular cell adhesion molecule 1 (VCAM1), VCAM1 (gene 7412); assay: BSK_4H_VCAM1: BioMAP Diversity Plus: 4H Assay for Vascular cell adhesion molecule 1 (VCAM1) Biomarker Activity (AID 2283033); details: primary human endothelial cells (HUVEC); actives raise or lower the signal
Summary of the method: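 In this human endothelial (HUVEC) system, biomarker ELISA was run 24 h after compound addition, and total protein in parallel wells was assessed by SRB at 560 nm; DMSO served as negative control.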

[10] = read-out: Interferon-gamma inducible Protein 10 (IP10), CXCL10 (gene 3627); assay: BSK_BE3C_IP10: BioMAP Diversity Plus: BE3C Assay for Interferon-gamma inducible Protein 10 (IP10) Biomarker Activity (AID 2283034); details: primary human bronchial epithelial cells; actives raise or lower the signal
Summary of the method: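 BE3C cells (human bronchial epithelial, primary); 24 h exposure; ELISA for IP-10; DMSO-referenced bidirectional fit.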

[11] = read-out: Monokine induced gamma interferon (MIG), CXCL9 (gene 4283); assay: BSK_BE3C_MIG: BioMAP Diversity Plus: BE3C Assay for Monokine induced gamma interferon (MIG) Biomarker Activity (AID 2283035); details: primary human bronchial epithelial cells; actives raise or lower the signal;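 note: MIG protein measured by ELISA in BE3C cultures after 24 h of dosing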
Summary of the method: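 hu bronchial epithelial 1° cells, 24 h cpd; MIG by ELISA; bidirectional fit, DMSO = baseline.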

[12] = read-out: Plasminogen activator inhibitor-1 (PAI1), SERPINE1 (gene 5054); assay: BSK_BE3C_PAI1: BioMAP Diversity Plus: BE3C Assay for Plasminogen activator inhibitor-1 (PAI1) Biomarker Activity (AID 2283037); details: primary human bronchial epithelial cells; actives raise or lower the signal
Summary of the method: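 In this multiplexed primary-cell system, bronchial epithelial cells receive test chemical and are sampled at 24 h. PAI-1 is read by ELISA, with DMSO serving as negative control for bidirectional fitting.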

[13] = read-out: urokinase plasminogen activator (uPA), PLAU (gene 5328); assay: BSK_BE3C_uPA: BioMAP Diversity Plus: BE3C Assay for urokinase plasminogen activator (uPA) Biomarker Activity (AID 2283038); details: primary human bronchial epithelial cells; actives raise or lower the signal;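 note: uPA protein level quantified by ELISA in cell cultures; uPA read one day after compound addition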
Summary of the method: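 ELISA for uPA on human primary bronchial epithelial cultures 24 h post-treatment, gain or loss against DMSO. Parallel SRB staining (0.1% after 10% TCA fixation, 560 nm) assessed overt cytotoxicity.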

[14] = read-out: Urokinase-type plasminogen activator receptor (uPAR), PLAUR (gene 5329); assay: BSK_BE3C_uPAR: BioMAP Diversity Plus: BE3C Assay for Urokinase-type plasminogen activator receptor (uPAR) Biomarker Activity (AID 2283039); details: primary human bronchial epithelial cells; actives raise or lower the signal;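 note: uPAR protein level measured by ELISA on the cells; cells exposed to compound for one day before measurement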
Summary of the method: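 Chemically treated human bronchial epithelial cells (lung primary) are assayed for uPAR by ELISA after 24 h, with data fitted in both directions using DMSO as negative control.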

[15] = read-out: Interleukin-6 (IL6), IL6 (gene 3569); assay: BSK_CASM3C_IL6: BioMAP Diversity Plus: CASM3C Assay for Interleukin-6 (IL6) Biomarker Activity for (AID 2283040); details: primary human coronary artery smooth muscle cells; actives raise or lower the signal
[16] = read-out: Tissue plasminogen activator (tPA), PLAT (gene 5327); assay: BSK_BE3C_tPA: BioMAP Diversity Plus: BE3C Assay for Tissue plasminogen activator (tPA) Biomarker Activity (AID 2283041); details: primary human bronchial epithelial cells; actives raise or lower the signal;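 note: tPA level quantified by ELISA one day after compound addition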
Summary of the method: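 Using human lung primary bronchial epithelial cells, tPA was measured by ELISA 24 h after dosing; data fitted relative to DMSO.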

[17] = read-out: Interleukin-8 (IL8), CXCL8 (gene 3576); assay: BSK_CASM3C_IL8: BioMAP Diversity Plus: CASM3C Assay for Interleukin-8 (IL8) Biomarker Activity (AID 2283042); details: primary human coronary artery smooth muscle cells; actives raise or lower the signal;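 note: IL-8 protein level quantified by ELISA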
[18] = read-out: Human Leukocyte Antigen - DR isotype (HLADR), HLA-DRA (gene 3122); assay: BSK_CASM3C_HLADR: BioMAP Diversity Plus: CASM3C Assay for Human Leukocyte Antigen - DR isotype (HLADR) Biomarker Activity (AID 2283043); details: primary human coronary artery smooth muscle cells; actives raise or lower the signal;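 note: cell-surface HLA-DR protein level quantified by ELISA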
[19] = read-out: Transforming growth factor beta 1 (TGFb1), TGFB1 (gene 7040); assay: BSK_BE3C_TGFb1: BioMAP Diversity Plus: BE3C Assay for Transforming growth factor beta 1 (TGFb1) Biomarker Activity (AID 2283036;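 note: TGF-b1 protein level measured by ELISA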); details: primary human bronchial epithelial cells; actives raise or lower the signal
Summary of the method: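 TGF-b1 measured via ELISA, 24 h after chemical dosing of human bronchial epithelial cells (BE3C). Overt cytotoxicity assessed in parallel by SRB (0.1%, TCA-fixed, 560 nm); analysis bidirectional relative to DMSO.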

Measured: AC50

Cc1ccc([N+](=O)[O-])cc1
inactive: [1] | [2] | [3] | [4] | [5] | [6] | [7] | [8] | [9] | [10] | [11] | [12] | [13] | [14] | [15] | [16] | [17] | [18]

CCCCCCCCCCCCCN1CC(C)OC(C)C1 (configuration not stated)
inactive: [1] | [2] | [3] | [4] | [5] | [6] | [7] | [8] | [9] | [10] | [11] | [12] | [13] | [14] | [15] | [16] | [17] | [18]

O=P(OCCCl)(OCCCl)OCCCl
inactive: [1] | [2] | [3] | [4] | [5] | [6] | [7] | [8] | [9] | [10] | [11] | [12] | [13] | [14] | [15] | [16] | [17] | [18]

ClC1=C(Cl)[C@]2(Cl)[C@H]3[C@H]([C@@H]4C=C[C@H]3C4)[C@@]1(Cl)C2(Cl)Cl
active: [1] 20 µM | [2] 24.1 µM | [3] 33.3 µM | [6] 32.3 µM | [7] 29.4 µM | [9] 33.9 µM | [10] 30.3 µM | [12] 34 µM | [17] 37.4 µM | [18] 34 µM
inactive: [4] | [5] | [8] | [11] | [13] | [14] | [15] | [16]

CC(O)CCO (configuration not stated)
inactive: [1] | [2] | [3] | [4] | [5] | [6] | [7] | [8] | [9] | [10] | [11] | [12] | [13] | [14] | [15] | [16] | [17] | [18]

O=C(Oc1ccc(Br)cc1)N1CCN2CCC1CC2
inactive: [1] | [2] | [3] | [4] | [5] | [6] | [7] | [8] | [9] | [10] | [11] | [12] | [13] | [14] | [15] | [16] | [17] | [18]

C1=Cc2cccc3cccc1c23
inactive: [1] | [2] | [3] | [4] | [5] | [6] | [7] | [8] | [9] | [10] | [11] | [12] | [13] | [14] | [15] | [16] | [17] | [18]

ClCCOCCCl
inactive: [1] | [2] | [3] | [4] | [5] | [6] | [7] | [8] | [9] | [10] | [11] | [12] | [13] | [14] | [15] | [16] | [17] | [18]

Nc1ccc(N=Nc2ccccc2)cc1
active: [3] 13.1 µM | [18] 16.8 µM
inactive: [1] | [2] | [4] | [5] | [6] | [7] | [8] | [9] | [10] | [11] | [12] | [13] | [14] | [15] | [16] | [17]

CS(=O)(=O)NC(=O)c1cc(Oc2ccc(C(F)(F)F)cc2Cl)ccc1[N+](=O)[O-]
active: [18] 20 µM
inactive: [1] | [2] | [3] | [4] | [5] | [6] | [7] | [8] | [9] | [10] | [11] | [12] | [13] | [14] | [15] | [16] | [17]

CNC(=O)Oc1cccc2c1OC(C)(C)C2
inactive: [1] | [2] | [3] | [4] | [5] | [6] | [7] | [8] | [9] | [10] | [11] | [12] | [13] | [14] | [15] | [16] | [17] | [18]

CCCCC(CC)COC(=O)c1ccc(C(=O)OCC(CC)CCCC)c(C(=O)OCC(CC)CCCC)c1 (configuration not stated)
inactive: [1] | [2] | [3] | [4] | [5] | [6] | [7] | [8] | [9] | [10] | [11] | [19] | [12] | [13] | [14] | [15] | [16] | [17] | [18]

c1ccc(N=Nc2ccccc2)cc1
inactive: [1] | [2] | [3] | [4] | [5] | [6] | [7] | [8] | [9] | [10] | [11] | [19] | [12] | [13] | [14] | [15] | [16] | [17] | [18]

COC(=O)c1ccccc1N
inactive: [1] | [2] | [3] | [4] | [5] | [6] | [7] | [8] | [9] | [10] | [11] | [12] | [13] | [14] | [15] | [16] | [17] | [18]

O=Cc1ccco1
inactive: [1] | [2] | [3] | [4] | [5] | [6] | [7] | [8] | [9] | [10] | [11] | [12] | [13] | [14] | [15] | [16] | [17] | [18]
